Hits are enriched below; roughly 2.3% of the tested compounds scored in any of these assays.
Mcl1 Noxa PPI: disrupts binding of human Mcl-1 to Noxa peptide | TR-FRET Mcl-1/Noxa peptide binding, 2 h | inhibition, % at 21.7 µM | 1.5% of 220,000 active | AID 1022;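 active = compounds that cut the protein-peptide binding signal by more than 50% relative to plate controls in a single-dose test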;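 note: His-tagged Mcl-1 with rhodamine Noxa BH3 peptide and terbium anti-His antibody; 0% = Mcl-1 plus Noxa peptide wells and 100% = peptide-only wells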
Target sequence (Q07820 whole entry, looked up): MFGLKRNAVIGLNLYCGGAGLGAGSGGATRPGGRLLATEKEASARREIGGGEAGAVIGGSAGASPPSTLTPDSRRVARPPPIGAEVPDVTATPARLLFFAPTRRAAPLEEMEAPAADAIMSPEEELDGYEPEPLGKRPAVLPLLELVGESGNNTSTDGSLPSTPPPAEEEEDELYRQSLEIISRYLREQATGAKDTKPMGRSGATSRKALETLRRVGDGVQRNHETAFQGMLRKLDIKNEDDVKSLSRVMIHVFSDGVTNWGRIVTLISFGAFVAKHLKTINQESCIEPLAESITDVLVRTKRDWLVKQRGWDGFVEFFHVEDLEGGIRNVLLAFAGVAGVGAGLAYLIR
Mcl-1 Bim block: disrupts Bim peptide binding to human Mcl-1; Q07820; 0.1% of 190,000 active; inhibition, % at 10 µM; Bead-based flow cytometry, Bim peptide-Mcl-1 binding; AID 1009; in the data active = inhibition above about 40%;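 note: 0% = no compound tracer wells and 100% = peptide blocker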
Mcl1 Bid PPI: disrupts binding of human Mcl-1 to Bid peptide | Q07820 | TR-FRET Mcl-1/Bid-Dy647 peptide binding, 1536-well | inhibition, % at 21.7 µM | 0.97% of 220,000 active;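 active = compounds that cut the binding signal by more than half at the single screening dose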;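 note: His-tagged Mcl-1 with europium anti-His antibody binding Bid BH3 peptide; 0% = Mcl-1 plus peptide wells and 100% = peptide-only wells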
MCL1-BIM inh: disrupts human MCL1 binding to BIM-BH3 peptide. Q07820. GST-MCL1 / FITC-Bim-BH3 fluorescence polarization. inhibition, % at 10.9 µM. 0.68% of 320,000 active;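 active = inhibition above the mean inhibition of all tested compounds plus 3 SD, set per campaign, cut at about 40% in these data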;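 note: 0% = DMSO wells and 100% = unlabeled Bim-BH3 peptide control; higher means more loss of mP so more displacement of Bim peptide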
GLD-1 TGE inh: GLD-1-TGE RNA interaction inhibition (C. elegans). Q17339. purified GLD-1 + fluorescein TGE RNA, fluorescence polarization. inhibition, % at 5.96 µM. 0.44% of 320,000 active. AID 2280;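 active = percent inhibition above a per-plate cutoff, the plate mean of test compounds plus 3 SD, cut at about 30% in these data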;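 note: 0% = DMSO wells with GLD-1 and probe and 100% = wells lacking GLD-1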
Bcl-xL primary: blocks human Bcl-xL binding to Bim BH3 peptide; Q07817; GST-Bcl-xL / FITC-Bim BH3 peptide fluorescence polarization; inhibition, % at 10.9 µM; 0.7% of 320,000 active;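 active = inhibition above the mean of all tested compounds plus 3 SD, cutoff set per campaign, cut at about 30% in these data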;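 note: 0% = DMSO wells and 100% = unlabeled Bim-BH3 peptide competitor; inhibitors lower millipolarization by displacing the labeled peptide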
Target sequence (Q07817 whole entry, looked up): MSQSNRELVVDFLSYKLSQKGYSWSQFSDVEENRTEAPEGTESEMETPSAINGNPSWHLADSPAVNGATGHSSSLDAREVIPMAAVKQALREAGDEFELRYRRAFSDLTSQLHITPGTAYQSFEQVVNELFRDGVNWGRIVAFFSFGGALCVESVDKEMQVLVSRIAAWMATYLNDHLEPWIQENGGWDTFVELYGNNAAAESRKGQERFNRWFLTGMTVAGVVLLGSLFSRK
An asterisk follows results filed as active; . = no result given.

SMILES	Mcl1 Noxa PPI	Mcl-1 Bim block	Mcl1 Bid PPI	MCL1-BIM inh	GLD-1 TGE inh	Bcl-xL primary
COc1ccc(C(c2nnnn2C(C)(C)C)N2CCN(c3nc4ccccc4s3)CC2)cc1 (stereo unspecified)	10.9	-3.0	8.0	.	.	.
C=CCSc1nc2c(sc3nc(C)cc(C)c32)c(=O)[nH]1	56.7*	1.0	-4.6	12.5	0.4	14.5
O=C(c1ccccc1)c1cc(Cl)ccc1N1C(=O)C=CC1=O	32.3	4.0	51.3*	.	.	.
CCOc1cc2[nH]c(=S)n(Cc3ccc(C(=O)NCC(OC)OC)cc3)c(=O)c2cc1OCC	11.6	-4.0	-13.3	4.7	-0.5	0.8
O=C(O)CN1C(=O)N/C(=C\c2cccn2-c2ccc(P(=O)(O)O)cc2)C1=O	.	.	.	.	6.7	.
Cc1ccc(N2NC(=O)/C(=C\c3cc4c(cc3[N+](=O)[O-])OCO4)C2=O)cc1C	99.8*	1.0	4.9	15.6	3.8	10.2
O=C(COc1ccccc1)NC1CCCc2ccccc21 (stereo unspecified)	-1.5	-4.0	-25.7	5.3	0.7	0.8
CN(C)c1ccc(/C=C/c2cccc[n+]2[O-])cc1	3.0	.	-40.2	18.7	-2.4	30.9*
CCc1c(C)sc(NC(=O)CC#N)c1C#N	61.8*	1.0	-80.7	13.3	0.4	11.6
Cn1c(=O)c2c(nc(NCc3ccco3)n2CC(O)COc2ccccc2)n(C)c1=O (stereo unspecified)	81.0*	-5.0	-11.8	6.8	-0.2	2.0
Cc1ccccc1N(C)S(=O)(=O)c1ccc2[nH]cc(C(=O)NCC3CCCO3)c(=O)c2c1 (stereo unspecified)	41.5	-1.0	65.7*	-6.5	5.6	-1.1
O=C(c1cccc(C(F)(F)F)c1)N1CCC(O)(CS(=O)(=O)Cc2ccc(Cl)cc2)CC1	7.4	-1.0	4.7	5.3	2.3	3.6
Cc1nnc(NC(=O)COc2ccc3c(C)cc(=O)oc3c2)s1	79.1*	-2.0	-32.6	23.1	0.1	4.8
CCN(CC)c1ccc(NC(=O)Cn2ncc3c(C)n(Cc4ccccc4F)c(C)c3c2=O)c(C)c1	64.1*	3.0	65.2*	-12.6	-6.2	0.7
Cc1ccc(NC(=S)N2CCn3cccc3C2c2cccnc2)cc1 (stereo unspecified)	3.1	-4.0	-38.6	13.1	5.5	4.8
CCNc1ccccc(C(=O)/C=C/c2ccc3c(c2)OCO3)c1=O	70.1*	1.0	-29.3	34.6	-0.2	8.8
O=C(NC1CCCCC1)C(c1ccc2ncccc2c1)N(Cc1ccccc1)C(=O)c1ccc2c(c1)OCCO2 (stereo unspecified)	61.4*	0.0	85.9*	2.1	1.5	-0.1
CCN(CC)CCNC(=O)c1ccc(NC(=O)c2ccc3c(c2)CCC3)cc1	.	.	.	22.3	14.2	47.6*
CCOC(=O)Cn1c2ccccc2n2nc(CCC(=O)O)c(=O)nc12	3.3	-2.0	-7.2	-6.2	-0.4	2.6
CCSC1=N/C(=C\c2cccnc2)C(=O)N1c1ccccc1	14.1	-2.0	-12.7	-0.6	1.8	0.5
COCCCn1c(=S)[nH]c2sc3c(c2c1=O)CCCS3	65.1*	-4.0	-89.0	10.2	0.2	9.6
O=C(CC(=O)c1cc(Cl)ccc1O)c1ccccc1	-10.9	0.0	-30.4	-3.5	5.6	-1.0
CCOc1ccc(S(=O)(=O)N(C(=O)c2ccco2)c2cc3sc(=O)oc3c3ccccc23)cc1	24.0	-3.0	-12.3	38.3	-3.4	13.8
CCC(C)[C@H](N)c1cn([C@@H](Cc2ccc(O)cc2)C(=O)N2CCNCC2)nn1 (stereo partly specified)	0.7	0.0	-1.9	5.5	1.5	9.3
O=C(Nc1ccccc1)Nc1ccc2ocnc2c1	-0.8	1.0	-22.0	-2.5	-3.5	6.8
SMILES	Mcl1 Noxa PPI	Mcl-1 Bim block	Mcl1 Bid PPI	MCL1-BIM inh	GLD-1 TGE inh	Bcl-xL primary
O=C(NCCCCc1ccccc1)C1CC(c2ccccc2[N+](=O)[O-])=NO1 (stereo unspecified)	100.1*	-3.0	8.0	-2.9	1.5	-1.3
CCCC(=O)Nc1ccc2nc(SCC(=O)N3CCCC3)sc2c1	8.7	0.0	-21.4	7.4	-1.4	-0.2
CN1CCc2c(sc(NC(=O)c3ccc(S(=O)(=O)N4CCc5ccccc54)cc3)c2C(N)=O)C1	51.8*	.	28.4	-26.8	-22.9	-10.9
COc1cc(NCCCCCCCN)c2ncccc2c1	32.1	22.0	-23.1	1.3	-6.6	3.6
CC(=O)Nc1ccc2[nH]c3ccccc3c2c1	-18.1	-1.0	-27.5	3.1	-5.3	5.3
COc1cccc(C(=O)Nc2ccc(Cl)c(C(F)(F)F)c2)c1	12.9	-3.0	10.8	-5.2	3.5	-4.4
COc1ccc(NC(=O)COC(=O)c2ccc(-n3cnnn3)cc2)cc1Cl	.	.	.	-12.7	-2.6	-6.8
CCC(=O)OCCNc1cc(Sc2nc3ccccc3[nH]2)c2nonc2c1[N+](=O)[O-]	56.7*	1.0	-72.2	9.2	0.5	10.2
CSc1sc(C(=O)NN)c2c1C1(CCC2)SCCS1	-8.2	.	-29.7	-3.2	-1.6	2.6
O=C(Nc1ccc(Cl)cc1)C(c1ccccc1)N(CCO)CCO (stereo unspecified)	11.4	-6.0	-8.4	6.9	1.6	0.4
COc1cccc(CN(C)C(=O)c2ccc3nccnc3c2)c1	25.8	-1.0	1.5	47.6*	10.1	41.0*
O=C(Nc1ccc(Cl)cc1)c1cc2c(cc1O)[nH]c1ccccc12	61.5*	.	34.1	-0.5	10.2	-0.6
CCC(C)(C)n1nnnc1C(c1ccc(O)c(OC)c1)N1CCc2ccccc2C1 (stereo unspecified)	82.0*	-4.0	26.3	9.3	9.0	4.7
O=C(O)COc1ccccc1O	52.0*	-2.0	-18.7	6.8	-4.1	5.5
Cc1nc2c(-c3ccc(Cl)cc3)cnn2c2c1CCC2	14.4	0.0	85.2*	-10.7	5.3	1.1
COC(=O)c1ccc(NC(C)=O)cc1O	2.0	-7.0	-11.2	.	.	.
Cc1ccc(-c2nc(NCc3ccco3)c3ccccc3n2)cc1	17.1	0.0	-18.3	6.0	-0.5	2.3
CC1CCc2c(sc3ncn(CC(=O)N=Nc4c(O)[nH]c5ccccc45)c(=O)c23)C1 (stereo unspecified)	19.9	.	67.9*	6.5	2.7	0.0
Cc1ccc(NC(=O)COC(=O)c2ccc3c(=O)n4c(nc3c2)CCC4)c(Br)c1	.	.	.	0.6	3.4	-1.0
CCOC(=O)c1c(C)oc2c1c1c(c3ccccc32)OCN(CCCC(=O)O)C1	52.6*	.	-20.9	3.5	12.7	3.9
Cc1ccc(CC(=O)NCCCc2ccccc2)cc1	-0.9	0.0	-26.0	-3.7	6.6	1.1
CCOC(=O)C1=C(O)/C(=C/c2cn(CC(=O)N3CCCC3)c3ccccc23)SC1=Nc1ccccc1	21.1	2.0	-17.5	.	.	.
CCCCn1c(NC(=O)c2ccccc2)c(C#N)c2nc3ccccc3nc21	66.7*	2.0	85.0*	.	.	.

Screens as filed in PubChem.
